Screens from PubChem BioAssay.
TGFb inhibitor: TGF-b pathway inhibition; HepG2 CAGA-GFP TGF-b/SMAD3 reporter, GFP fluorescence, 18 h; TGF-beta stimulated, 500 pg/mL final; Potency, µM (top dose mostly 46.1 µM), hits mostly inhibitors; actives 1.2% (n = 410,000); note: nearly all actives have a fitted effect of over 65% in size
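Smad-responsive CAGA-GFP expression was quantified in HEPG2 cells exposed to compounds and 500 pg/mL final TGF-beta for 18 h at 37 degrees C; unstimulated wells defined full inhibition.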
S2 tox: reduces viability in counter-screen for ATXN expression inhibitors; S2 cells (HEK-293 line with an ATXN2-luciferase reporter) viability, CellTiter-Fluor protease fluorescence, 24 h; Potency, µM (highest dose often 56.7 µM), most hits filed as cytotoxic; actives 0.49% (n = 400,000); AID 651635; note: nearly all actives have a fitted effect of over 40% in size
HepG2 viability: counter-screen for TGF-b inhibitors: cytotoxicity in HepG2 cells; HepG2 CAGA-GFP viability, ATP luminescence, 18 h; Potency, µM (series often up to 46.1 µM), most hits filed as cytotoxic; actives 0.76% (n = 410,000); AID 588856
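CellTiter-Glo luminescence gave cytotoxicity after 18 hours at 37 degrees C. The cells were HepG2 CAGA-GFP in 1% FBS DMEM, stimulated with 500 pg/mL TGF-beta after compound addition. %Activity was normalised to no-cell wells (complete cell-killing) and DMSO (no toxicity), and curves were fitted and classified.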
IL1B secr inh: inhibitors of inflammasome signaling (IL-1 beta secretion) | AID 743279 | THP-1 LPS/ATP IL-1B secretion, AlphaLISA, 16 h; active compounds read low | actives 4.7% (n = 360,000) | activity change, % at 57.5 µM; in the data active = activity change below about -50%; inconclusive = mostly about -30% to -49%
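Secreted IL-1B measured by AlphaLISA bead assay after 16 h compound exposure of THP-1 cells; compounds (final up to 57.5 uM) added 1 h before LPS (250 ng/mL) and ATP (1.25 mM) stimulation; lower signal means less secretion.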
ATXN2 expr inh: ATXN2 expression inhibition; Potency, µM (top dose mostly 57 µM), actives largely listed as inhibitors; actives 0.72% (n = 360,000); HEK-293 ATXN2-luciferase reporter, luminescence, 24 h; note: nearly all actives have a fitted effect of over 55% in size
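ATXN2-luciferase reporter cells (luciferase flanked by upstream and downstream ATXN2 gene portions) were treated 24 h at 37 °C with compounds at up to 57 uM. SteadyGlo luminescence gave expression; GF-AFC fluorescence gave viability.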
Large screens that a line does not name were inactive. Shown are actives, neighbours in structure and some others; about 5.7% of the full set was active somewhere. Unless noted, calls come from the whole dose curve; as a rule, active = well fitted curve in the direction sought with a large enough effect; inconclusive = small, poorly fitted or top-dose-only effect, or another doubt; inactive = no such curve, though single readings can be large; an effect the other way counts as inactive or inconclusive.

C=CC(COCc1ccccc1)N(C(=O)OC(C)(C)C)S(=O)(=O)c1ccccc1Br (stereo not drawn)	none
C=Cc1ccc(Cn2c(C(=O)O)c(CNC3CCCCC3)c3ccc(OC)cc32)cc1	S2 tox inconclusive (no result: IL1B secr inh)
COc1ccccc1CC(=O)Nc1nc(-c2ccc(F)c(F)c2)cs1	TGFb inhibitor inconclusive, IL1B secr inh inconclusive
Nc1ccc(Oc2ccc([N+](=O)[O-])cc2[N+](=O)[O-])cc1	none
CCNc1ccccc(-c2ccc3ccccc3n2)c1=O	S2 tox inconclusive
CCOC(=O)N1CCC(NC(=O)c2cnn(-c3ccc(C)cc3)c2C2CCN(C(=O)OC(C)(C)C)CC2)CC1	none (no result: S2 tox, IL1B secr inh, ATXN2 expr inh)
Cc1cc(N2CCN(c3ccccc3Cl)CC2)n2cc(-c3ccccc3)nc2n1	TGFb inhibitor inconclusive, S2 tox inconclusive, IL1B secr inh -59.6, ATXN2 expr inh inconclusive
COc1ccc(-c2csc(NC(=O)c3ccc(OCC(=O)N4CCOCC4)c(OC)c3)n2)cc1OC	S2 tox inconclusive, IL1B secr inh -94.5, ATXN2 expr inh 15.8µM
Cc1nc(N2CCCC2)ncc1C(=O)Nc1ccc(F)cc1F	none (no result: IL1B secr inh)
COc1ccc(/C=C\C(=O)CC(O)(c2ccccc2)C(F)(F)F)cc1 (stereo not drawn)	TGFb inhibitor inconclusive, IL1B secr inh -74
CCOC(=O)c1ccc(NC(=O)c2ccccc2[N+](=O)[O-])cc1	none
COc1cccc(NC(=O)CCc2c(C)nc3c4cccnc4nn3c2C)c1	S2 tox inconclusive (no result: IL1B secr inh)
COc1cccc(-n2ccnc2SCC(=O)Nc2cccc(C)c2C)c1	none (no result: IL1B secr inh)
C[C@@H](CN1CCC[C@H]1CN1C(N)=NC[C@@H]1Cc1ccccc1)N1C[C@@H](Cc2ccccc2)N(CCc2ccc(Cl)c(Cl)c2)C1=N	IL1B secr inh -66
COc1ccc(Cn2nc(-c3ccccc3)c(N3CCCCC3)cc2=O)cc1	TGFb inhibitor inconclusive, HepG2 viability 22.4µM, IL1B secr inh -231.5
COc1ccc(C(=O)Nc2ccc(N3CCN(C(=O)c4ccccc4)CC3)cc2)cc1[N+](=O)[O-]	IL1B secr inh inconclusive, ATXN2 expr inh inconclusive
O=C(CN(c1cccc(C(F)(F)F)c1)S(=O)(=O)c1ccc(Cl)c([N+](=O)[O-])c1)NCc1ccccc1	none
O=C(CCl)NCCCN(C(=O)C(Cl)Cl)c1ccc([N+](=O)[O-])cc1	TGFb inhibitor inconclusive, S2 tox 32µM, HepG2 viability 13µM (no result: ATXN2 expr inh)
C#CCn1cc(/C=N/Nc2nc3ccccc3[nH]2)c2ccccc21	TGFb inhibitor inconclusive, IL1B secr inh -92
COC1=C(Nc2ccc(OC)cc2)C(=O)C(OC)=C(Nc2ccc(OC)cc2)C1=O	none
COc1ccccc1/C=C/C(=O)c1ccc(Cl)cc1	TGFb inhibitor inconclusive, IL1B secr inh -56
CC1(C(=O)Nc2ccc(Cl)c(C(F)(F)F)c2)Cc2c(-c3ccc(C(N)=O)cc3)ccnc2O1 (stereo not drawn)	TGFb inhibitor 11µM, S2 tox inconclusive, HepG2 viability 16µM
O=C(CCN1C(=O)/C(=C/c2ccccc2)SC1=S)NCCCN1CCOCC1	S2 tox inconclusive, IL1B secr inh -59
CCOc1ccccc1NS(=O)(=O)c1c(-c2ccc(C)cc2)csc1C(=O)OC	TGFb inhibitor inconclusive (no result: IL1B secr inh)
COc1cc(C)c(/C=C(\C#N)C(=O)Nc2ccc(C)cc2)cc1C(C)C	none (no result: S2 tox)
O=C(Cc1cccs1)Nc1ccc(-c2nc3ccccc3[nH]2)cc1	IL1B secr inh -52.9
Cc1ccsc1C=Nc1ccc(O)cc1	TGFb inhibitor inconclusive, IL1B secr inh -99
CC(C)(C)NC(=O)c1ccc2nc(CCc3ccccc3)oc2c1	none (no result: IL1B secr inh)
CCN(CC)c1ccc(/C=C2/SC(=O)N(C(C)C)C2=O)o1	S2 tox inconclusive, IL1B secr inh -94.4
CCC(=O)c1ccc(OCC(O)CNC(C)c2ccccc2)cc1 (stereo not drawn)	none
O=C1Nc2cccnc2N(C(=O)CCl)c2ccccc21	TGFb inhibitor inconclusive, S2 tox 20µM, IL1B secr inh -96, ATXN2 expr inh inconclusive
